Source: the supplement of paper PMC10127200
Counter-ions that a name gives are not always drawn.

Key:
Assay in all cases: Euclidean distance of Cell Painting phenotypic profile (signed KS, 77 features) to DMSO centroid (dimensionless distance); 5 or 10 uM (library dependent); higher = stronger phenotypic change vs DMSO (phenoactivity)
Settings in all cases: 48 h
786-O = test system: 786-O
How it was run: (§1)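 Harmony extracted 77 features from 20X confocal images (9 fields/well) of stained cells, scoring each as a signed Kolmogorov-Smirnov statistic against same-plate vehicle wells. The cells, five cancer lines and a healthy fibroblast line, had received library compounds for 48 h at 10 or 5 uM depending on library, with 0.1% DMSO final. Phenoactivity is the Euclidean distance from each plate-position-corrected, correlation-weighted, top-dose replicate-averaged profile to the median vehicle profile.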

A549 = test system: A549
How it was run: as §1

DU145 = test system: DU145
How it was run: as §1

FB = test system: FB
How it was run: as §1

HEPG2 = test system: HEPG2
How it was run: as §1

OVCAR4 = test system: OVCAR4
How it was run: as §1

Structure (SMILES)	Euclidean distance (786-O)	Euclidean distance (A549)	Euclidean distance (DU145)	Euclidean distance (FB)	Euclidean distance (HEPG2)	Euclidean distance (OVCAR4)
c1ccc([C@H]2CN3CCSC3=N2)cc1 [Levamisole hydrochloride]	0.976	0.704	1.37	0.953	0.417	1.23
O=C(Cc1cccc(OC(F)(F)F)c1)Nc1ccc(CCCCc2nnc(NC(=O)Cc3ccccn3)s2)nn1	2.27	2.41	1.99	3.38	2.75	2.28
CCN(CC)CC(=O)Nc1c(C)cccc1C [Lidocaine]	1.65	0.785	1.51	0.913	0.435	1.11
CN1CCC(=C2c3ccccc3CCc3sccc32)CC1 [Pizotifen Malate]	1.65	1.87	2.14	2.2	1.73	1.29
CCc1c(Cl)c(O)c(Cl)c(O)c1C(=O)O[C@H]1[C@H](O)[C@H](OC)[C@H](OC/C2=C\C=C\C[C@H](O)/C(C)=C/[C@H](CC)[C@@H](O[C@@H]3OC(C)(C)[C@@H](OC(=O)C(C)C)[C@H](O)[C@@H]3O)/C(C)=C/C(C)=C/C[C@@H]([C@@H](C)O)OC2=O)O[C@@H]1C [Fidaxomicin]	1.59	1.88	1.64	1.94	1.5	1.68
COc1ccccc1[C@H](Cn1c(=O)n(C(C)(C)C(=O)O)c(=O)c2c(C)c(-c3ncco3)sc21)OC1CCOCC1 [Firsocostat (GS-0976)]	0.952	0.95	1.31	1.74	1.31	1.15
CC#CCn1c(N2CCC[C@@H](N)C2)nc2c1c(=O)n(Cc1nc(C)c3ccccc3n1)c(=O)n2C [Linagliptin]	0.904	0.984	0.641	1.4	0.628	0.529
CCCCOc1cc(C(=O)OCCN(CC)CC)ccc1N [Oxybuprocaine HCl]	1.13	0.889	1.18	0.902	0.935	1.1
Clc1ccc2c(c1)CCc1cccnc1C2=C1CCNCC1 [Desloratadine]	1.38	0.811	1.51	1.83	2.17	1.88
COc1ccc(-c2cc(=S)ss2)cc1 [Anethole trithione]	1.49	1.04	1.18	1.03	0.61	1.06
Nc1ccn([C@@H]2O[C@H](CO)[C@@H](O)[C@H]2O)c(=O)n1 [Cytidine]	1.92	0.659	1.04	0.943	1.9	1
CN[C@@H]1[C@@H](O[C@H]2O[C@H](CO)[C@@H](N)[C@H](O)[C@H]2O)OC2C[C@@H](N)[C@@H](O[C@H]3[C@H](O)[C@@H](O)[C@H](N)C[C@@H]3N)OC2[C@@H]1O (stereo not given in full) [Apramycin Sulfate]	1.51	0.794	0.965	1.27	0.895	1.19
C#CCC(Cc1cnc2nc(N)nc(N)c2n1)c1ccc(C(=O)N[C@@H](CCC(=O)O)C(=O)O)cc1 (stereo not given in full) [Pralatrexate]	1.51	2.98	0.922	1.25	1.73	2.44
CC(=O)[C@H]1CC[C@H]2[C@@H]3C[C@H](C)C4=CC(=O)CC[C@]4(C)[C@H]3[C@@H](O)C[C@]12C [Medrysone]	1.22	1.8	1.96	1.72	0.963	1.81
O=C1NC(=O)/C(=C/c2ccc(-c3ccc(F)cc3O)o2)S1	1.18	0.855	1.25	1.02	0.814	0.97
CO[C@H]1/C=C/O[C@@]2(C)Oc3c(C)c(O)c4c(O)c(c(/C=N/N5CCN(C6CCCC6)CC5)c(O)c4c3C2=O)NC(=O)/C(C)=C\C=C\[C@H](C)[C@H](O)[C@@H](C)[C@@H](O)[C@@H](C)[C@H](OC(C)=O)[C@@H]1C [Rifapentine]	1.24	0.894	1.76	1.72	2.12	1.56
C#C[C@]1(O)CC[C@H]2[C@@H]3CCC4=CCCC[C@@H]4[C@H]3CC[C@@]21C [Lynestrenol]	1.13	1.3	1.48	1.17	0.777	1.41
CC1Cc2ccccc2N1NC(=O)c1ccc(Cl)c(S(N)(=O)=O)c1 (stereo not given) [Indapamide]	0.856	0.679	1.26	0.772	1.91	1.41
CCCCCCCCCC(=O)CC(O)S(=O)(=O)O (stereo not given) [Sodium Houttuyfonate]	1.45	0.727	1.5	0.985	1.06	1.66
CCCN[C@H]1CCc2nc(N)sc2C1 [Pramipexole dihydrochloride]	0.969	0.801	1.16	1.09	0.46	1.16
O=C(CCCCCCC(=O)Nc1ccccc1)NO [Vorinostat (SAHA. MK0683)]	3.44	2.96	3.15	3.77	3.15	2.85
COc1cc(/C=C/C(=O)O)ccc1O [Sodium ferulate]	1.56	1.15	1.14	1.08	1.11	1.46
COc1c(C)c(C(=O)c2ccc(N)c(C(=O)O)c2)n2ccccc12	0.838	1.03	0.919	1.47	0.969	1.32

Structure (SMILES)	Euclidean distance (786-O)	Euclidean distance (A549)	Euclidean distance (DU145)	Euclidean distance (FB)	Euclidean distance (HEPG2)	Euclidean distance (OVCAR4)
COC(=O)c1cc(OC)c2c(c1-c1c(CO)cc(OC)c3c1OCO3)OCO2 [Bicyclol]	1.47	0.509	2.55	0.898	1.1	1.06
COc1ccc(NC(=O)c2ccc(C(=N)N(C)C)cc2)c(C(=O)Nc2ccc(Cl)cn2)c1 [Betrixaban]	1.22	0.664	0.647	0.875	0.841	0.904
O=c1c(O[C@@H]2O[C@H](CO)[C@@H](O)[C@H](O)[C@H]2O)c(-c2ccc(O)c(O)c2)oc2cc(O)cc(O)c12 [Isoquercitrin]	0.868	0.899	0.931	0.989	0.812	1.03
CCC(C)n1ncn(-c2ccc(N3CCN(c4ccc(OCC5COC(Cn6cncn6)(c6ccc(Cl)cc6Cl)O5)cc4)CC3)cc2)c1=O (stereo not given) [Itraconazole]	4.09	2.48	1.52	1.53	1.02	1
O=C1CN(/N=C/c2ccc(-c3ccc([N+](=O)[O-])cc3)o2)C(=O)N1 [Dantrolene sodium]	0.573	0.503	1.37	0.968	0.758	1.01
O=C(Nc1ccc(O)cc1)c1ccccc1O [Osalmid]	1.02	0.634	1.01	1.27	0.744	0.853
CC1Oc2cc(cnc2N)-c2c(nn(C)c2C#N)CN(C)C(=O)c2ccc(F)cc21 (stereo not given)	0.876	1.02	1.34	1.55	2.11	1.26
COc1cc(O)c2c(c1)C(=O)c1cc(C)cc(O)c1C2=O [Rheochrysidin]	1.23	0.528	1.42	0.862	4.92	1.29
CCC(Cc1c(I)cc(I)c(N)c1I)C(=O)O (stereo not given) [Iopanoic acid]	0.512	0.937	0.812	1.22	0.765	0.713
Clc1ccc(C(Cn2ccnc2)OCc2c(Cl)cccc2Cl)c(Cl)c1 (stereo not given) [Isoconazole nitrate]	1.02	0.91	1.26	0.868	0.714	1.04
C[C@H]1NCc2cc(-c3ccc4c(=O)c(C(=O)O)cn(C5CC5)c4c3OC(F)F)ccc21 [Garenoxacin]	0.629	0.876	0.678	1.54	0.463	1.08
Cc1c(-c2ccc(O)cc2)n(Cc2ccc(OCCN3CCCCCC3)cc2)c2ccc(O)cc12 [Bazedoxifene HCl]	5.12	4.91	3.42	4.82	4.62	4.32
CCOC(=O)[C@H](CCc1ccccc1)N[C@@H](C)C(=O)N1Cc2ccccc2C[C@H]1C(=O)O [Quinapril HCl]	1.41	1.16	0.942	1.09	0.483	1.04
O=C1NC(=O)/C(=C/c2ccc3c(c2)OC(F)(F)O3)S1	1.35	1.7	1.51	1.44	1.13	0.892
O=C(O)C(O)C(O)C(=O)O (stereo not given) [Tartaric acid]	0.758	0.688	0.848	1.25	0.481	0.632
N=C(NOCC(O)CN1CCCCC1)c1cccnc1 (stereo not given)	1.13	0.912	1.06	1.33	0.604	1.05
CCOc1ccc(Cc2cc([C@]34OC[C@](CO)(O3)[C@@H](O)[C@H](O)[C@H]4O)ccc2Cl)cc1 [Ertugliflozin]	1.45	0.762	1.22	0.862	0.465	1.23
Cn1nc(C(C)(C)C)cc1C(=O)N[C@@H](Cc1cccc(Cl)c1)C(=O)NCC#N [Cathepsin Inhibitor 1]	1.97	2.28	2.22	1.9	1.43	1.92
c1ccc2c(c1)CCCC2C1=NCCN1 (stereo not given) [Tetrahydrozoline HCl]	0.978	0.966	0.786	0.944	0.601	1.78
NC12CC3CC(CC(C3)C1)C2 [Amantadine HCl]	1.14	0.94	1.01	0.961	0.485	0.875
CNC1(C)C2CCC(C2)C1(C)C (stereo not given) [Mecamylamine Hydrochloride]	1.04	0.418	0.617	1.01	0.384	1.18
C#C[C@]1(O)CC[C@H]2[C@@H]3CCC4=CC(=O)CC[C@@H]4[C@H]3CC[C@@]21CC [Levonorgestrel]	1.01	0.81	0.624	0.673	0.994	0.816
